Laboratory results from PubChem BioAssay (NCI).
Compounds without any hit were thinned out: in the full panel of roughly 79,000, 15% have a hit. Active and inactive are the calls of the source. Rule as the data show it: active = growth inhibition above about 70%; inactive = the rest.

Columns and labels:
[1] = NCI Yeast Anticancer Drug Screen. Data for the rad50 strain (AID 155);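 also: 0% = growth of vehicle-only cultures of the same strain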; details: S. cerevisiae rad50 strain growth inhibition, active compounds read high
Procedure, shortened: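 Genetically altered yeast (DNA repair pathway); compound treatment; growth inhibition vs vehicle ctrl.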

[2] = NCI Yeast Anticancer Drug Screen. Data for the mec2-1 strain (AID 157); details: S. cerevisiae mec2-1 strain, active compounds read high
Procedure, shortened: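 Strain: mec2-1 (DNA repair/cell cycle alteration). Compound exposure, then growth measured; inhibition expressed relative to vehicle.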

[3] = NCI Yeast Anticancer Drug Screen. Data for the sgs1 mgt1 strain (AID 161);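 also: 0% = growth of cultures given vehicle only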; details: S. cerevisiae sgs1 mgt1 strain, active compounds read high
Procedure, shortened: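 Test agents were incubated with a DNA-repair-mutant yeast strain. Growth was then read and compared against vehicle-treated controls.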

[4] = NCI Yeast Anticancer Drug Screen. Data for the cln2 rad14 strain (AID 165);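 also: 0% = growth equal to vehicle treated cultures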; details: S. cerevisiae cln2 rad14 strain, active compounds read high
Procedure, shortened: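 Compounds are applied to the cln2 rad14 yeast strain, and growth is then compared with that of vehicle-treated cultures to give inhibition.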

[5] = NCI Yeast Anticancer Drug Screen. Data for the bub3 strain (AID 167); details: S. cerevisiae bub3 mutant strain, active compounds read high
Procedure, shortened: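 Yeast carrying a defined mutation is treated with each compound, and growth is compared with that of vehicle-exposed cells to give inhibition.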

[6] = NCI Yeast Anticancer Drug Screen. Data for the mlh1 rad18 strain (AID 175); details: S. cerevisiae mlh1 rad18 strain growth inhibition, active compounds read high
Procedure, shortened: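 Read-out is yeast growth inhibition, calculated against vehicle-only controls. The compound was applied to a strain engineered with DNA damage repair alterations.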

[7] = at 5.0 µM (retest, dose inferred, filed as 0.5)
[8] = at 50.0 µM (retest, dose inferred, filed as 5.0)

Measured: growth inhibition

COc1ccc(/C=C/[N+](=O)[O-])c(OC)c1OC
inactive: [1]; [7] 43% | [1]; [8] 50% | [2]; [7] 52% | [2]; [8] 55% | [3]; [7] 48% | [4]; [7] 50% | [4]; at 50.0 µM 54% | [5]; [7] 69% | [6]; [7] 39% | [6]; [8] 48%
active: [1]; at 50.0 µM 84.5% | [2]; at 50.0 µM 92.5% | [3]; [8] 100% | [3]; at 50.0 µM 93.2% | [4]; [8] 99% | [5]; [8] 99% | [5]; at 50.0 µM 91.8% | [6]; at 50.0 µM 87.8%

CC/C(=C\c1ccc(Cl)cc1)[N+](=O)[O-]
inactive: [1]; [7] 34% | [1]; at 50.0 µM 13.1% | [2]; [7] 12% | [2]; at 50.0 µM -3.1% | [3]; [7] 14% | [3]; at 50.0 µM 53.1% | [4]; [7] 7% | [4]; at 50.0 µM -5.45% | [5]; [7] 25% | [5]; at 50.0 µM 4.95% | [6]; [7] 13% | [6]; at 50.0 µM 8.15%
active: [1]; [8] 99% | [2]; [8] 99% | [3]; [8] 99% | [4]; [8] 99% | [5]; [8] 99% | [6]; [8] 99%

CCC[CH2][Sn]([F])([CH2]CCC)[O][Sn]([F])([CH2]CCC)[CH2]CCC
active: [1]; [8] 98% | [1]; at 50.0 µM 97.5% | [2]; [8] 99% | [2]; at 50.0 µM 98.9% | [3]; [8] 98% | [3]; at 50.0 µM 98.2% | [4]; [8] 98% | [4]; at 50.0 µM 98.3% | [5]; [8] 96% | [5]; at 50.0 µM 98.5% | [6]; [8] 97% | [6]; at 50.0 µM 98.2%
inactive: [1]; [7] 51% | [2]; [7] 46% | [3]; [7] 50% | [4]; [7] 34% | [5]; [7] 54% | [6]; [7] 48%

COC([CH2][Hg][n]1cnc2c1c(=O)n(C)c(=O)n2C)CN1C(=O)c2ccccc2S1(=O)=O (stereo not given)
active: [1]; [8] 94% | [1]; at 50.0 µM 96.8% | [2]; [8] 84% | [2]; at 50.0 µM 95.3% | [3]; [8] 89% | [3]; at 50.0 µM 87.7% | [4]; at 50.0 µM 87.2% | [5]; [8] 89% | [5]; at 50.0 µM 95.1% | [6]; [8] 95% | [6]; at 50.0 µM 97%
inactive: [1]; [7] 9% | [2]; [7] 20% | [3]; [7] -2% | [4]; [7] -11% | [4]; [8] 69% | [5]; [7] -1% | [6]; [7] -1%

CC(C)(C)C(Br)C(=O)NC(N)=O (stereo not given)
active: [4]; at 50.0 µM 82.2%
inactive: [1]; [7] 1% | [1]; [8] -6% | [1]; at 50.0 µM -8% | [2]; [7] -4% | [2]; [8] 3% | [2]; at 50.0 µM -0.45% | [3]; [7] 12% | [3]; [8] -7% | [3]; at 50.0 µM -19.4% | [4]; [7] -6% | [4]; [8] 2% | [5]; [7] -3% | [5]; [8] -3% | [5]; at 50.0 µM -12% | [6]; [7] -2% | [6]; [8] -8% | [6]; at 50.0 µM 16.3%

O=[N+]([O-])c1cc(C(F)(F)F)cc2n[se]nc12
inactive: [3]; [7] 47% | [4]; [7] 49%
active: [1]; [7] 82% | [1]; [8] 98% | [1]; at 50.0 µM 87.2% | [2]; [7] 81% | [2]; [8] 99% | [2]; at 50.0 µM 93.3% | [3]; [8] 100% | [3]; at 50.0 µM 90.8% | [4]; [8] 99% | [4]; at 50.0 µM 90.8% | [5]; [7] 94% | [5]; [8] 97% | [5]; at 50.0 µM 90.6% | [6]; [7] 75% | [6]; [8] 97% | [6]; at 50.0 µM 90.5%

O=[N+]([O-])c1ccc(O)c(Cl)c1
inactive: [1]; [7] -3% | [1]; [8] 41% | [1]; at 50.0 µM 68.7% | [2]; [7] -2% | [2]; [8] 54% | [3]; [7] -4% | [3]; [8] 44% | [3]; at 50.0 µM 66% | [4]; [7] -12% | [4]; [8] 57% | [4]; at 50.0 µM 52.2% | [5]; [7] -5% | [5]; [8] 25% | [5]; at 50.0 µM 64.5% | [6]; [7] -5% | [6]; [8] 53%
active: [2]; at 50.0 µM 78.9% | [6]; at 50.0 µM 70.8%

CCC[CH2][Sn]1([CH2]CCC)[O]C(=O)c2cc(C)ccc2[O]1
active: [1]; [7] 82% | [1]; [8] 97% | [1]; at 50.0 µM 88.8% | [2]; [7] 89% | [2]; [8] 98% | [2]; at 50.0 µM 90.8% | [3]; [7] 86% | [3]; [8] 98% | [3]; at 50.0 µM 91.5% | [4]; [7] 71% | [4]; [8] 97% | [4]; at 50.0 µM 89.3% | [5]; [7] 91% | [5]; [8] 98% | [5]; at 50.0 µM 90.6% | [6]; [7] 91% | [6]; [8] 98% | [6]; at 50.0 µM 89%

Oc1c(Cl)cc(-c2cc(Cl)c(O)c(Cl)c2)cc1Cl
inactive: [4]; [7] 57%
active: [1]; [7] 95% | [1]; [8] 94% | [1]; at 50.0 µM 84.2% | [2]; [7] 96% | [2]; [8] 97% | [2]; at 50.0 µM 89% | [3]; [7] 89% | [3]; [8] 97% | [3]; at 50.0 µM 89.7% | [4]; [8] 98% | [4]; at 50.0 µM 87.6% | [5]; [7] 92% | [5]; [8] 96% | [5]; at 50.0 µM 86.7% | [6]; [7] 99% | [6]; [8] 99% | [6]; at 50.0 µM 84.9%

CCC[CH2][Sn]1([CH2]CCC)[O]C(c2ccccn2)S(=O)(=O)[O]1 (stereo not given)
inactive: [1]; [7] 19% | [1]; [8] 19% | [2]; [7] 12% | [2]; [8] 12% | [3]; [7] 18% | [3]; [8] 18% | [4]; [7] 5% | [4]; [8] 5% | [5]; [7] 1% | [5]; [8] 1% | [6]; [7] 10% | [6]; [8] 10%
active: [1]; at 50.0 µM 90.2% | [2]; at 50.0 µM 91.2% | [3]; at 50.0 µM 90.1% | [4]; at 50.0 µM 90.5% | [5]; at 50.0 µM 91.3% | [6]; at 50.0 µM 88.3%
